Screens from PubChem.
GPR151 ag: activates the human receptor GPR151 | Q8TDV0 | PathHunter beta-arrestin GPR151 cells, luminescence | activation, % at 11.2 µM | 650,000 tested, 1% active | AID 1508602; in the data active = activation above about 4.9%;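 note: 0% = median of compound wells and 100% = cells with positive control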
MITF primary: inhibitors of human MITF | AlphaScreen MITF homodimerization, bead proximity signal | inhibition, % at 2.6 µM | 650,000 tested, 0.91% active | AID 1259374; in the data active = inhibition above about 50%;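 note: 0% = vehicle wells with protein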
TEAD-YAP block: TEAD-YAP interaction inhibition; HEK-TIYL cells, TEAD-Gal4/YAP UAS-luciferase luminescence; AID 1259422; 640,000 tested, 1.4% active; inhibition, % at 9.12 µM; in the data active = inhibition above about 32%;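 note: 0% = median of test compound wells and 100% = reference inhibitor wells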
FBW7 act: human FBW7 E3 ligase activation, primary screen; AlphaScreen FBW7–phospho-cyclin E peptide binding, activator screen; AID 1259310; Q969H0; normalized activity (activation), % at 26.1 µM; 650,000 tested, 0.13% active; in the data active = normalized activity above about 1.9%;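 note: purified mutant Fbw7 with reduced substrate affinity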
Target sequence (Q969H0 whole entry, looked up): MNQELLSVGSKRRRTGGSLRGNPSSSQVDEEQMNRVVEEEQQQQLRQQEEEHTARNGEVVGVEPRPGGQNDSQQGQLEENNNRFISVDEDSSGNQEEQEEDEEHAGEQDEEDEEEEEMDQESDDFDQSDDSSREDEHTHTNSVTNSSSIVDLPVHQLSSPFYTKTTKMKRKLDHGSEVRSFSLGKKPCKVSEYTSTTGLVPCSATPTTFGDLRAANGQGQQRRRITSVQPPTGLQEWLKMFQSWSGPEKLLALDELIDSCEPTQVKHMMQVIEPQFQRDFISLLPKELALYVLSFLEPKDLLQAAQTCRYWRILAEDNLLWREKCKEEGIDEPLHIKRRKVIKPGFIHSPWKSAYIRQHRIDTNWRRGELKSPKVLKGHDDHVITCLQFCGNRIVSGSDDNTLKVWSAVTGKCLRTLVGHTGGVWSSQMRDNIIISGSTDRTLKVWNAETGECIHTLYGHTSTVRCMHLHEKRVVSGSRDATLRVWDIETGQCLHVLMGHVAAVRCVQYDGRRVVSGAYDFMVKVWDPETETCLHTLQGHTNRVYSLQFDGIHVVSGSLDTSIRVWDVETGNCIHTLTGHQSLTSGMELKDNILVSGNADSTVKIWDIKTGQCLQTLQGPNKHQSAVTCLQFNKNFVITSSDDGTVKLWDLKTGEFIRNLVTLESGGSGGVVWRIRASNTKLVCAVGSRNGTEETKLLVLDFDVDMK
The depositor's hits bear a star; ! = a repeat was not active. In the library only some 3.5% were active in any assay of this set; here they are far more common.

`Nc1nc2ncc(CNc3ccc(C(=O)NC(CCC(=O)O)C(=O)O)cc3)nc2c(=O)[nH]1` (centres undefined) gave GPR151 ag 0, MITF primary 12, TEAD-YAP block 15 and FBW7 act 0.
For Oc1ccc(CN2CCN(Cc3ccccc3)CC2)c2cccnc12 the results were GPR151 ag 0, MITF primary 95*, TEAD-YAP block 1 and FBW7 act -1.
For CCCCN(C)c1nnc(NC(=O)NCc2ccccc2)s1 the results were GPR151 ag 3, MITF primary 1, TEAD-YAP block 58* and FBW7 act 0.
Screening Cc1ccc(OCCn2cc(C(=S)N3CCCC3)c3ccccc32)cc1C returned GPR151 ag 0, MITF primary 14, TEAD-YAP block 52* and FBW7 act 0.
Screening CCOc1ccc(CCNS(=O)(=O)c2cc(-c3nnc(Nc4ccc(Br)cc4)c4ccccc34)ccc2C)cc1OCC returned GPR151 ag -1, MITF primary -13, TEAD-YAP block 3 and FBW7 act 0.
Cc1cnc(Nc2ccc(C(F)(F)F)cc2)nc1Nc1ccc2c(c1)OCO2 was read as GPR151 ag 1, MITF primary 18, TEAD-YAP block -9 and FBW7 act 0.
`CN1CCN(c2ncn(-c3ccc(Nc4nccc(-c5cc(F)cc(N6CCC(O)CC6)c5)n4)cc3)n2)CC1` gave GPR151 ag -1, MITF primary 2, TEAD-YAP block 67* and FBW7 act 0.
`CCCCCCC(=O)Oc1ccc(-c2cnc3ccccc3n2)cc1` gave GPR151 ag -1, MITF primary -1, TEAD-YAP block -4 and FBW7 act 0.
For Cc1ccc(CNC(=O)CCCCCn2c(SCc3cc(C)ccc3C)nc3ccsc3c2=O)cc1 the results were GPR151 ag 1, MITF primary -6, TEAD-YAP block -2 and FBW7 act 0.
`Cc1cc(NC(=O)C(C)NCCc2ccccc2)no1` (centres undefined) gave GPR151 ag 1, MITF primary 22, TEAD-YAP block -1 and FBW7 act 0.
Screening COc1cc(Cl)cc(/C=N\NC(=O)c2ccc3c(c2)OCO3)c1O returned GPR151 ag 0, MITF primary 10, TEAD-YAP block 74* and FBW7 act -3.
For Cc1ccc(/C(O)=C2/C(=O)C(=O)N(Cc3cccnc3)C2c2ccc(C(C)C)cc2)cc1 (centres undefined) the results were GPR151 ag 0, MITF primary 2, TEAD-YAP block 7 and FBW7 act 0.
CCOc1ccc(-c2nc3cc(N)ccc3o2)cc1 was read as GPR151 ag -6, MITF primary -2, TEAD-YAP block 76* and FBW7 act 0.
COc1ccc(NC(=O)/C=C2/c3ccccc3CC(C)(C)N2C)cc1 was read as GPR151 ag 1, MITF primary 2, TEAD-YAP block -17 and FBW7 act 0.
For Cn1c(=O)c2c(nc(Oc3ccccc3)n2Cc2ccccc2F)n(C)c1=O the results were GPR151 ag -1, MITF primary 14, TEAD-YAP block -11 and FBW7 act 1.
Screening O=C(NCCOc1ccccc1)c1csc(Nc2ccc(-n3ccnc3)cc2)n1 returned GPR151 ag 2, MITF primary 15, TEAD-YAP block 45* and FBW7 act 0.
Screening Cc1ccc(CC(=O)NCc2ccc(F)cc2)cc1 returned GPR151 ag 0, MITF primary 8, TEAD-YAP block 39* and FBW7 act 1.
`c1ccc2[nH]c(CNc3nc(Nc4ccc(-n5ccnc5)cc4)nc4c3ncn4C3CCCCC3)nc2c1` gave GPR151 ag -2, MITF primary -9, TEAD-YAP block -24 and FBW7 act 0.
Cc1ccc(N2C(=O)C(Cl)=C(Cl)C2=O)cc1 was read as GPR151 ag -1, MITF primary 24, TEAD-YAP block -14 and FBW7 act 1.
COc1ccc2cc3cc(C(=O)NC4CCN(Cc5ccccc5)CC4)oc3nc2c1 was read as GPR151 ag -1, MITF primary -3, TEAD-YAP block 90* and FBW7 act 0.
Screening Oc1c(CN2CCN(c3cccc(C(F)(F)F)c3)CC2)cc(Br)c2cccnc12 returned GPR151 ag 0, MITF primary 1, TEAD-YAP block 37* and FBW7 act -1.
`CC(=O)c1cccc(Nc2nc(=S)[nH]c3ccccc23)c1` gave GPR151 ag 0, MITF primary 2, TEAD-YAP block 61* and FBW7 act 0.
Screening Cc1ncc(CO)c(/C=N/NC(=O)c2cc(O)c(O)c(O)c2)c1O returned GPR151 ag 1, MITF primary 99*, TEAD-YAP block -7 and FBW7 act 0.
CCOc1cc(/C=C2\C(=O)N(c3ccc(S(N)(=O)=O)cc3)N=C2C)cc(Cl)c1OC was read as GPR151 ag 1, MITF primary -15, TEAD-YAP block 7 and FBW7 act 0.
CC1(C)CC(=O)C=C(NCC2NCCc3ccccc32)C1 (centres undefined) was read as GPR151 ag 4, MITF primary -6, TEAD-YAP block -4 and FBW7 act 0.
Screening OCCNc1nc(Nc2ccncn2)nc2c1ncn2-c1ccccc1 returned GPR151 ag 0, MITF primary 9, TEAD-YAP block 3 and FBW7 act 0.
Screening CN(CCC#N)CC(=O)Nc1cc(C(F)(F)F)cc(C(F)(F)F)c1 returned GPR151 ag -1, MITF primary -8, TEAD-YAP block 9 and FBW7 act 1.
Screening CCOc1ccc(CN2CCN(S(=O)(=O)c3ccccc3[N+](=O)[O-])CC2)cc1OC returned GPR151 ag 0, MITF primary 34, TEAD-YAP block 0 and FBW7 act 0.
`CN(c1ccccc1)c1nc(Cl)nc(/C=C/c2ccccc2)c1[N+](=O)[O-]` gave GPR151 ag -1, MITF primary 16, TEAD-YAP block 16 and FBW7 act 0.
Screening O=[N+]([O-])c1ccc(N2CCN(c3ncnc4scc(-c5ccccc5)c34)CC2)cc1 returned GPR151 ag 1, MITF primary -5, TEAD-YAP block 12 and FBW7 act 0.
For O=c1c(-c2ccc(O)cc2)coc2cc(O)cc(O)c12 the results were GPR151 ag -2, MITF primary 15, TEAD-YAP block 44*! and FBW7 act 0.
`CCc1ccc(-c2cc(C(=O)N3CCN(Cc4ccccc4)CC3)c3ccccc3n2)cc1` gave GPR151 ag 0, MITF primary 17, TEAD-YAP block 65* and FBW7 act 0.
Screening CC(=O)c1ccc(NC(=O)CSc2nnnn2-c2ccccc2)cc1 returned GPR151 ag 0, MITF primary 12, TEAD-YAP block -53 and FBW7 act 0.
For CCOc1ccc(NC(=O)C(=O)NCCCO)cc1 the results were GPR151 ag 0, MITF primary 19, TEAD-YAP block -11 and FBW7 act 1.
For COc1ccc2oc(C(Cl)(Cl)Cl)cc(=O)c2c1 the results were GPR151 ag -1, MITF primary 20, TEAD-YAP block 50* and FBW7 act 0.
